We go through 18 compounds from PubChem BioAssay (Tox21).

Each structure is given as a SMILES string. “And” between values parts separate entries of the source, which are not always exact repeats. Equal values may be shown once. Records with an inconclusive call do not appear. Where a structure was tested more than once in an assay, its records may differ in their call. The source made the active and inactive calls. The call rests on the fitted dose curve; in most records, active means well fitted curve in the direction sought with a large enough effect in the repeat runs; inconclusive means weak or mixed curves; inactive means no such curve, though single readings can be large; an effect the other way counts as inactive or inconclusive.

The nature of experiment [1]: A CellTox Green Cytotoxicity Assay to monitor cytotoxicity in HepG2 cells - 32 hour (AID 1224883). Further: nearly all actives have a fitted effect of over 50% in size. Further: potency means the concentration at half of the fitted maximal effect. The method, boiled down:
(§1)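 Measurements at 0, 8, 16, 24, 32 and 40 h of treatment captured CellTox Green fluorescence in HepG2 cells that had been co-plated with reagent and preincubated 5 h at 37 C/5% CO2.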

Experiment [2] in a line: A CellTox Green Cytotoxicity Assay to monitor cytotoxicity in HEK293 cells - 8 hour (AID 1224884). Further: nearly all actives have a fitted effect of over 35% in size. The procedure, abridged:
(§2)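 Tox21 screen in HEK293: membrane-impermeant cyanine dye fluoresces on binding dead-cell DNA; compound pinned 5 h post-seeding, plates held at 37 C, signal read repeatedly through 40 h.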

The nature of experiment [3]: qHTS RealTime-Glo MT Cell Viability Assay in HepG2 cells - 16 hour (AID 1224885). Further: nearly all actives have a fitted effect of over 50% in size. Further: potency means the concentration at half of the fitted maximal effect. The procedure, abridged:
(§3)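 Cell number in HepG2 cultures estimated from NanoLuc luminescence generated by metabolic reduction of a prosubstrate by living cells. The homogeneous, nonlytic format allowed repeated reads at 0, 8, 16, 24, 32 and 40 h of compound exposure.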
In general terms: In qHTS, concentration-response curves come from the screen itself.

Experiment [4] in a line: qHTS RealTime-Glo MT Cell Viability Assay in HEK293 cells - 24 hour (AID 1224886). Further: nearly all actives have a fitted effect of over 50% in size. Further: potency means the concentration at half of the fitted maximal effect. On activity change, negative = cytotoxicity: top concentration of the series differs between compounds. The procedure, abridged: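 Homogeneous bioluminescent viability format in HEK293 cells (600 cells/well). Following 5 h at 37 C/5% CO2, 23 nL compound was pintooled; the signal was measured repeatedly during 40 h incubation.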
Experiment [5] can be described thus: qHTS RealTime-Glo MT Cell Viability Assay in HEK293 cells - 8 hour (AID 1224887). Further: nearly all actives have a fitted effect of over 50% in size. Further: potency means the concentration at half of the fitted maximal effect. On activity change, negative = cytotoxicity: top concentration of the series differs between compounds. The method, boiled down:
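HEK293 + NanoLuc + prosubstrate, 600 cells/well; 5 h, 37 C/5% CO2; compound 23 nL in DMSO by pintool; 37 C; luminescence read at 0, 8, 16, 24, 32 and 40 h time points.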

Experiment [6] can be described thus: A CellTox Green Cytotoxicity Assay to monitor cytotoxicity in HEK293 cells - 16 hour (AID 1224888). Further: nearly all actives have a fitted effect of over 35% in size. The procedure, abridged: as §2
Experiment [7] in a line: qHTS RealTime-Glo MT Cell Viability Assay in HepG2 cells - 0 hour (AID 1224889). Further: nearly all actives have a fitted effect of over 50% in size. Further: potency means the concentration at half of the fitted maximal effect. The method, boiled down:
as §3

Experiment [8] in a line: A CellTox Green Cytotoxicity Assay to monitor cytotoxicity in HepG2 cells - 8 hour (AID 1224890). Further: nearly all actives have a fitted effect of over 45% in size. The method, boiled down:
as §1

A short description of experiment [9]: qHTS assay to identify small molecule antagonists of the androgen receptor (AR) signaling pathway using the MDA cell line in the presence of 0.5 nM R1881 - cell viability counter screen (AID 1259242). Further: nearly all actives have a fitted effect of over 45% in size. Further: potency means the concentration at half of the fitted maximal effect. The method, boiled down:
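Concentration-response screen of compounds for toxicity in MDA-kb2 reporter cells: 16 hr at 37C with 0.5 nM R1881, endpoint live-cell protease fluorescence measured in the reporter wells.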

Experiment [10] can be described thus: qHTS assay to identify small molecule antagonists of the estrogen receptor alpha (ER-alpha) signaling pathway using the BG1 cell line in the presence of 0.1 nM 17-beta-estradiol - cell viability counter screen (AID 1259241). Further: nearly all actives have a fitted effect of over 40% in size. Further: potency means the concentration at half of the fitted maximal effect. The procedure, abridged:
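Live-cell protease activity (CellTiter-Fluor fluorescence, 30 min) was read in the same wells after VM7Luc4E2 cells had been exposed to compounds with 0.1 nM 17beta-estradiol for 22 hr at 37C.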
On the % scale 0 is the no-effect control and ±100 the full control effect.

`CC(=O)CC(=O)Nc1ccc2[nH]c(=O)[nH]c2c1`: the Potency entry in [1], in experiment [2], in experiment [3], in experiment [4], in [5] and in experiment [6] was “inactive” each time. Moreover, the Potency result in [7], in experiment [8] and in [9] was “inactive” each time.
Take `O=c1n(CC2CO2)c(=O)n(CC2CO2)c(=O)n1CC1CO1` (stereo unspecified): the Potency entry in experiment [1], in experiment [2], in experiment [3], in experiment [4], in experiment [5] and in [6] was “inactive” each time. In addition, the Potency result in experiment [7], in experiment [8], in experiment [10] and in experiment [9] was “inactive” in each case.
For the compound `CC(C)CCOCc1ccccc1`, the Potency result in experiment [1], in [2], in experiment [3], in [4], in experiment [5] and in experiment [6] was “inactive” throughout. Further, the Potency result in experiment [7], in experiment [8], in [10] and in experiment [9] was “inactive” each time.
On to `COc1ccc(COC(C)=O)cc1`, for which the Potency entry in experiment [1], in experiment [2], in experiment [3], in experiment [4], in experiment [5] and in experiment [6] was “inactive” throughout. The Potency entry in experiment [7], in experiment [8], in experiment [10] and in experiment [9] was “inactive” each time.
Consider `CC(COc1ccccc1)N(CCCl)Cc1ccccc1` (stereo unspecified), for which the Potency in experiment [1] is 55.5 µM (active); in experiment [4], 49.5 µM (active) and 49 µM (active); in [9] it was 55 µM (active) and inactive. Further, the Potency result in experiment [2], in [3], in [5], in [6], in experiment [7] and in experiment [8] was “inactive” in each case. For the same compound, the Potency entry in [10] is “inactive”.
For `NC12CC3CC(CC(C3)C1)C2`, the Potency result in experiment [1], in experiment [2], in experiment [3], in experiment [4], in [5] and in [6] was “inactive” throughout. The Potency entry in experiment [7], in experiment [8], in experiment [10] and in experiment [9] was “inactive” each time.
For the compound `O=Cc1ccc(Cl)cc1`, the Potency entry in experiment [1], in experiment [2], in experiment [3], in experiment [4], in [5] and in [6] was “inactive” throughout. For the same compound, the Potency entry in [7], in experiment [8] and in experiment [9] was “inactive” throughout.
As to `NCCCCCC(=O)O`, the Potency entry in experiment [1], in experiment [2], in experiment [3], in experiment [4], in experiment [5] and in experiment [6] was “inactive” each time. Besides, the Potency result in [7], in [8], in experiment [10] and in experiment [9] was “inactive” in each case.
For the compound `CCC[C@H](N[C@@H](C)C(=O)N1[C@H](C(=O)O)C[C@@H]2CCCC[C@@H]21)C(=O)OCC`, the Potency result in [1], in experiment [2], in experiment [3], in experiment [4], in experiment [5] and in [6] was “inactive” in each case. Besides, the Potency entry in experiment [7], in experiment [8], in experiment [10] and in experiment [9] was “inactive” in each case.
On to `C#CC(C)(CC)OC(=O)c1ccccc1C(=O)O` (stereo unspecified), for which the Potency entry in [1], in experiment [2], in experiment [3], in experiment [4], in experiment [5] and in [6] was “inactive” throughout. For the same compound, the Potency entry in experiment [7], in experiment [8], in experiment [10] and in [9] was “inactive” each time.
Consider `CC(=O)N[C@@H](CS)C(=O)O`, for which the Potency result in [1], in experiment [2], in experiment [3], in experiment [4], in [5] and in experiment [6] was “inactive” throughout. For the same compound, the Potency entry in experiment [7], in [8], in [10] and in experiment [9] was “inactive” in each case.
For the compound `O=Nc1ccc(Nc2ccccc2)cc1`, the Potency was 49.2 µM (active) and 43.6 µM (active) in experiment [1]; 43.6 µM (active) in [3]; 6.96 µM (active) and 9.77 µM (active) in experiment [4]; 15.6 µM (active) and 21.9 µM (active) in [5]; 19.6 µM (active) in [7]. Further, the Potency entry in [2], in experiment [6], in [8] and in experiment [10] was “inactive” in each case.
On to `O=C1Nc2ccccc2C1(c1ccc(O)cc1)c1ccc(O)cc1`, for which the Potency result in experiment [1], in [2], in [3], in experiment [4], in experiment [5] and in experiment [6] was “inactive” each time. Further, the Potency entry in [7], in [8] and in experiment [9] was “inactive” in each case. The Potency in experiment [10] is 0.298 µM (active).
Take `Nc1ccc2cc3ccccc3cc2c1`: the Potency entry in [1], in experiment [2], in experiment [3], in experiment [4], in [5] and in experiment [6] was “inactive” throughout. For the same compound, the Potency entry in [7], in [8], in experiment [10] and in [9] was “inactive” each time.
On to `CCCC(=O)c1ccccc1`, for which the Potency entry in experiment [1], in [2], in experiment [3], in experiment [4], in experiment [5] and in experiment [6] was “inactive” each time. In addition, the Potency result in experiment [7], in [8] and in experiment [9] was “inactive” each time.
In the case of `C=C(C)C1CC=C(C)C(OC(C)=O)C1` (stereo unspecified), the Potency entry in experiment [1], in experiment [2], in experiment [3], in [4], in [5] and in experiment [6] was “inactive” in each case. The Potency entry in [7], in experiment [8], in experiment [10] and in [9] was “inactive” each time.
For `CCCCCCCCCCCCCCCCCl`, the values for the cytotoxicity increase in experiment [1], in [2] and in [8] were 1.23% [at 15.8 µM] (inactive), 2.79% [at 15.8 µM] (inactive) and 3.53% [at 15.8 µM] (inactive), respectively. The activity change, negative = cytotoxic in experiment [3] was 0.939% [at 15.8 µM] (inactive). Moreover, the activity change, negative = cytotoxicity in experiment [4] is 0.956% [at 15.8 µM] (inactive); in [5], 1.34% [at 15.8 µM] (inactive); in experiment [7], -0.916% [at 15.8 µM] (inactive); in experiment [10], 9.43% [at 19 µM] (inactive). The activity change in experiment [6] was 5.27% [at 15.8 µM, stronger effect = higher value] (inactive). Also, the viability change, negative = cytotoxic in experiment [9] is -2.37% [at 19 µM] (inactive).
Consider `O=C1CC2(CCCC2)CC(=O)N1CCCCN1CCN(c2ncccn2)CC1`, for which the Potency in experiment [1] is 43.6 µM (active) and inactive; in experiment [4] it was 49 µM (active) and inactive. Further, the Potency entry in experiment [2], in experiment [3], in [5], in [6], in experiment [7] and in [8] was “inactive” each time. The Potency result in experiment [10] and in experiment [9] was “inactive” each time.
